The full list was thinned out, with hits kept by preference.
FECH block: human FECH heme synthesis enzyme inhibition; P22830; purified FECH, Ni-mesoporphyrin absorbance 550 nm; calls only at 10 µM (by protocol); 20,000 compounds, 3.3% hits; AID 1671448;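 active means enzyme reaction rate more than 3 SD below the solvent-only control wells on the same plate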;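 further: lower slope than DMSO wells means FECH inhibition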
Target sequence (P22830 whole entry, looked up): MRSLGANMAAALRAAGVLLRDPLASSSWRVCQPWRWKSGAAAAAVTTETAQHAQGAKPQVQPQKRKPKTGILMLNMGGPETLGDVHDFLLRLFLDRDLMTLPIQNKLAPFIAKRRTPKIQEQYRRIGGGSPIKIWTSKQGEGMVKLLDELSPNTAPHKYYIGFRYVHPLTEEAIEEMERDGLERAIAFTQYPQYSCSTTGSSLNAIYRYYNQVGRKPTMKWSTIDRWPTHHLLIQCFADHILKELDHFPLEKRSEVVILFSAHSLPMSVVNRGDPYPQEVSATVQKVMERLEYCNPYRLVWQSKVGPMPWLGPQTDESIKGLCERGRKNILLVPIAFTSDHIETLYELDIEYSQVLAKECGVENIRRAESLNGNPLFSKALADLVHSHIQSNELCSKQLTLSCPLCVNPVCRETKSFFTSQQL
* = called active by the depositor; i = inactive; + = active, no number.

SMILES	FECH block
CCCn1c(CNS(=O)(=O)c2cccc3nsnc23)nc2cccnc21	i
COc1cccc(S(=O)(=O)N2CCN(Cc3nc4cccnc4n3-c3cccc(F)c3)CC2)c1	+
O=C(c1cn[nH]n1)N1CCCN(c2nc3ccc(Cl)cc3s2)CC1	i
CN1CCNC(=O)C12CCN(c1ccnc3c(C(F)(F)F)cccc13)CC2	i
Cc1ccc(NCc2nc3nc4c(c(=O)n3[nH]2)CCC4)cc1Cl	+
CCCn1cnc2nc(CSc3ccccc3NC(=O)c3ccc(F)cc3)cc(=O)n21	+
Cc1ncc(-c2c(-c3ccccc3)ncn2CCc2cccs2)[nH]1	+
O=C(CN1c2ccc(Br)cc2-c2ccccc2S1(=O)=O)NCc1ccccn1	+
O=C(CN1CCN(Cc2ccc(F)cc2Cl)S1(=O)=O)Nc1ccc(Br)cc1	i
CCc1ccc(NC(=O)CN2CCN(Cc3ccc(F)cc3Cl)S2(=O)=O)cc1	i
COc1ccccc1Cn1c(CNS(=O)(=O)c2ccc(F)cc2)nc2cccnc21	i
OCCCNc1nc(Nc2ccc(F)cc2)c2cnn(-c3ccccc3)c2n1	i
CC(C)OCCCNC(=O)CN1c2ccc(Br)cc2-c2ccccc2S1(=O)=O	+
CCOC(=O)c1cc2ccsc2n1CC(=O)Nc1ccc2c(c1)OCO2	i
Cc1ccn2c(=O)cc(COc3cccc(NC(=O)c4cccs4)c3)nc2c1	i
COc1ccc(NC(=O)CN2CCCN(Cc3ccc(Cl)cc3)S2(=O)=O)cc1Cl	+
O=C(CN1N=C(c2ccccc2)c2ccccc2S1(=O)=O)Nc1cccc(Cl)c1	+
CCCc1c(C)nc2ncnn2c1Sc1ccc(NC(=O)Nc2ccc(OC)c(OC)c2)cc1	i
CCc1c(C)nc2ncnn2c1Sc1ccc(NC(=O)Nc2ccc(OC)c(OC)c2)cc1	i
CCc1cc(Sc2ccccc2NC(=O)c2cc(OC)cc(OC)c2)n2nc(C)nc2n1	i
CC(=O)Nc1ccc(C(=O)N2CCOC(c3ccc(F)cc3)C2)c(O)c1 (stereo unspecified)	i
COc1ccccc1CNC(=O)c1nc[nH]c1C(=O)N1CCc2ccccc2C1	i
COC(=O)[C@H]1C[C@@H](O)CCN1C(=O)c1c(-c2ccccc2)noc1C	i
Cc1ccc(Cl)cc1NC(=O)CN1CCN(Cc2ccc(F)cc2Cl)S1(=O)=O	i
O=c1c2c(nc3nc(CNc4ccc(Cl)cc4)[nH]n13)CCC2	+
SMILES	FECH block
CCOc1ccc(N(Cc2nc3nc(C)cc(C)n3n2)C(=O)c2cccc(C)c2)cc1	i
COc1ccc(C2C=C(c3ccccc3)Nc3nc(NC(=O)c4ccccc4)nn32)cc1 (stereo unspecified)	i
COc1cccc(NC(=O)CN2CCCN(Cc3cccc(C)c3)S2(=O)=O)c1	+
CNCC(=O)NCCc1cnn(-c2ccccc2)c1	i
NS(=O)(=O)c1ccc(CCNC(=O)CCCN2C(=O)c3cccnc3Sc3ccccc32)cc1	i
O=C(CN1CCCN(Cc2ccccc2)S1(=O)=O)NCc1ccccc1	i
COc1ccc(-c2cc(Nc3cccc(O)c3)nc(C)n2)cc1	i
COc1ccc(CNc2nc3nc(CN4CCCC4)cc(=O)n3[nH]2)cc1	+
Clc1nc(-c2ccccc2CN2CCOCC2)ns1	i
COc1ccc(-c2noc(CN(C)C(=O)C34CNCC3CNC4)n2)cc1 (stereo unspecified)	i
CCOC(=O)C1CCN(S(=O)(=O)c2cc(N3C(=O)CCS3(=O)=O)ccc2OC)CC1	i
CCOc1ccc(Nc2nc(N3CCCC(C)C3)nc3c2cnn3-c2ccccc2)cc1 (stereo unspecified)	i
CCOc1ccc(S(=O)(=O)NCCn2c(-c3ccc(C)cc3)nc3cccnc32)cc1	+
CCc1ccc(-n2c(CN3CCN(S(=O)(=O)c4ccc(CC)cc4)CC3)nc3cccnc32)cc1	+
CC(C)(C)CNC(=O)c1nc[nH]c1C(=O)N1CCN(Cc2ccccc2)CC1	i
CS(=O)(=O)N1CCN(Cc2nc3cccnc3n2-c2ccc(F)cc2)CC1	i
O=c1cc(CNc2ccccc2F)nc2nc(NCc3ccc(F)cc3)[nH]n12	i
O=C(Nc1nc2n(n1)C(c1ccc(F)cc1)C=C(c1ccc(Cl)cc1)N2)c1ccccc1 (stereo unspecified)	i
O=C(CCCn1nnc(-c2ccc(F)cc2)n1)Nc1cnc2n1CCCC2	i
Cc1ccc2c(c1)c(Cn1cnc(-c3ccccc3)c1-c1cnn(C)c1)nn2C	i
Cc1ccc(CNC(=O)c2nc[nH]c2C(=O)NCc2ccccc2)o1	i
Cc1nc(C2CCCNC2)cc(N2CCC3(CC2)CNC(=O)O3)n1 (stereo unspecified)	i
Cc1cccc(-n2c(CN3CCN(S(=O)(=O)c4cc(C)c(C)cc4C)CC3)nc3cccnc32)c1	i
CC(=O)Nc1ccc(S(=O)(=O)NCc2nc3cccnc3n2Cc2ccccc2)cc1	i
COc1cccc(-c2cc(N3CCN(C(=O)Nc4ccccc4Cl)CC3)ncn2)c1	i
SMILES	FECH block
COc1ccc(Nc2nc(N3CCN(c4ccc(F)cc4)CC3)nc3c2cnn3-c2ccccc2)cc1	i
CCc1nc(OCC(=O)NCc2cccc(OC)c2)c2c(C)c(C)oc2n1	i
COCC(C)N(Cc1ccccc1OC)C(=O)c1ccco1 (stereo unspecified)	i
CSc1nc(NCCc2ccc(F)cc2)c(C#N)c(-c2ccc(C)cc2)n1	i
CCc1cc(C(=O)NCc2cc(C)cc3c(C)c(CC)[nH]c23)n(C)n1	+
Cc1cc(CC(C)NC(=O)c2cn(Cc3ccc(F)cc3)nn2)n[nH]1 (stereo unspecified)	i
CCCc1cc(Sc2ccc(NC(=O)Nc3cc(OC)cc(OC)c3)cc2)n2ncnc2n1	i
Cc1ccccc1CCC1CCCN(CCO)C1 (stereo unspecified)	i
FC(F)(F)c1ccccc1-n1nc(C2CC2)nc1C1CCOC1 (stereo unspecified)	i
Cc1cc2oc(=O)cc(C)c2cc1NC(=O)Cc1c[nH]c2ccccc12	i
Nc1ccc(S(=O)(=O)N2CCN(c3ccc(F)cc3)CC2)cc1S(N)(=O)=O	+
NS(=O)(=O)c1ccc(NC(=O)CSc2nc3c(c(=O)[nH]2)CCC3)cc1	i
Cc1nc(C(F)(F)F)nc(NCC2COCCN(C)C2)c1C (stereo unspecified)	i
Cc1cccc(C(=O)N(Cc2nc3nc(C)cc(C)n3n2)c2ccc(Cl)cc2)c1	i
O=S(=O)(c1ccccc1)N1CCN(Cc2nc3cccnc3n2-c2cccc(F)c2)CC1	i
CCOC(=O)[C@@H]1C[C@@H]1CN1CCn2nc(-c3nc4ccccc4n3C)cc2C1	i
COc1ccc(N2C(=O)N(Cc3ccc(C(C)(C)C)cc3)c3ccccc3S2(=O)=O)cc1OC	i
CCCNC(=O)c1nc[nH]c1C(=O)NCC1CCCCC1	i
COc1ccc(-c2cc(C(=O)Nc3cccc(C(C)=O)c3)[nH]n2)cc1S(N)(=O)=O	i
O=C1CN(c2ccc(C(=O)N3CCC(Oc4cccnc4)CC3)cn2)CCN1	i
Cc1cc(C)n2nc(CN(C(=O)C3CCCCC3)c3ccccc3)nc2n1	i
Cc1nnc(CNC(=O)C2(N(C)CCc3ccccc3)Cc3ccccc3C2)o1	i
O=C(NCc1ccccc1)c1nc[nH]c1C(=O)N1CCCCCC1	i
CC(=O)NC(c1nc(CC2CCN(C)CC2)no1)C(C)C (stereo unspecified)	i
